# Results taken from PMC11062922 (Nature Chemical Biology, 2023).
# Read-outs that look alike come from different tables or passages of the source.
# Key:
# Parameters in all cases: species or system human, MV4-11 + K-562 + COLO205 + SK-N-BE2 + OVCAR-8
# [1] = tested on: CDK6; conditions: read-out: apparent Kd; compound concentrations:100 nM and 1000 nM (sheet 'Samples'); n = 1
# [2] = tested on: T1, DJA1; conditions: read-out: apparent Kd; compound concentrations:100 nM and 1000 nM (sheet 'Samples'); n = 1
# T1 construct: gene DNAJA1
# [3] = tested on: GARS; conditions: read-out: apparent Kd; compound concentrations:100 nM and 1000 nM (sheet 'Samples'); n = 1
# [4] = tested on: GSK3A; conditions: read-out: apparent Kd; compound concentrations:100 nM and 1000 nM (sheet 'Samples'); n = 1
# [5] = tested on: GSK3B; conditions: read-out: apparent Kd; compound concentrations:100 nM and 1000 nM (sheet 'Samples'); n = 1
# [6] = tested on: MAP2K1; conditions: read-out: apparent Kd; compound concentrations:100 nM and 1000 nM (sheet 'Samples'); n = 1
# [7] = tested on: NNT; conditions: read-out: apparent Kd; compound concentrations:100 nM and 1000 nM (sheet 'Samples'); n = 1
# [8] = tested on: NQO1; conditions: read-out: apparent Kd; compound concentrations:100 nM and 1000 nM (sheet 'Samples'); n = 1
# [9] = tested on: PIK3CA; conditions: read-out: apparent Kd; compound concentrations:100 nM and 1000 nM (sheet 'Samples'); n = 1
# [10] = tested on: PIK3CD; conditions: read-out: apparent Kd, n = 1
# [11] = tested on: PRKCZ; conditions: read-out: apparent Kd; compound concentrations:100 nM and 1000 nM (sheet 'Samples'); n = 1
# [12] = tested on: PRKD2; conditions: read-out: apparent Kd; compound concentrations:100 nM and 1000 nM (sheet 'Samples'); n = 1
# [13] = tested on: PSMC3; conditions: read-out: apparent Kd; compound concentrations:100 nM and 1000 nM (sheet 'Samples'); n = 1
# [14] = tested on: SMC4; conditions: read-out: apparent Kd; compound concentrations:100 nM and 1000 nM (sheet 'Samples'); n = 1
# [15] = tested on: FYN; conditions: read-out: apparent Kd; compound concentrations:100 nM and 1000 nM (sheet 'Samples'); n = 1
# [16] = tested on: MAP2K2; conditions: read-out: apparent Kd; compound concentrations:100 nM and 1000 nM (sheet 'Samples'); n = 1
# [17] = tested on: MAPK14; conditions: read-out: apparent Kd; compound concentrations:100 nM and 1000 nM (sheet 'Samples'); n = 1
# [18] = tested on: PI4KA; conditions: read-out: apparent Kd; compound concentrations:100 nM and 1000 nM (sheet 'Samples'); n = 1
# [19] = tested on: PIK3C2A; conditions: read-out: apparent Kd; compound concentrations:100 nM and 1000 nM (sheet 'Samples'); n = 1
# [20] = tested on: PIK3C3; conditions: read-out: apparent Kd; compound concentrations:100 nM and 1000 nM (sheet 'Samples'); n = 1
# [21] = tested on: PIK3CB; conditions: read-out: apparent Kd; compound concentrations: 100 nM and 1000 nM (sheet 'Samples'), CATDS: 0.44243244506727197; n = 1
# [22] = tested on: PIM2; conditions: read-out: apparent Kd; compound concentrations:100 nM and 1000 nM (sheet 'Samples'); n = 1
# [23] = tested on: PRKDC; conditions: read-out: apparent Kd; compound concentrations:100 nM and 1000 nM (sheet 'Samples'); n = 1
# [24] = tested on: RIOK2; conditions: read-out: apparent Kd, n = 1
# [25] = tested on: VDAC3; conditions: read-out: apparent Kd; compound concentrations:100 nM and 1000 nM (sheet 'Samples'); n = 1
# [26] = tested on: CDKL5; conditions: read-out: apparent Kd; compound concentrations: 100 nM and 1000 nM (sheet 'Samples'), CATDS: 6.7048972560418404E-2; n = 1
# [27] = tested on: CLK1; conditions: read-out: apparent Kd; compound concentrations: 100 nM and 1000 nM (sheet 'Samples'), CATDS: 9.1245201473329901E-2; n = 1
# [28] = tested on: CLK4; conditions: read-out: apparent Kd; compound concentrations: 100 nM and 1000 nM (sheet 'Samples'), CATDS: 8.9493688970087706E-2; n = 1
# [29] = tested on: CSNK1A1; conditions: read-out: apparent Kd; compound concentrations: 100 nM and 1000 nM (sheet 'Samples'), CATDS: 7.1676757807884198E-2; n = 1
# [30] = tested on: CSNK1D; conditions: read-out: apparent Kd; compound concentrations: 100 nM and 1000 nM (sheet 'Samples'), CATDS: 0.23797441251711701; n = 1
# [31] = tested on: CSNK1E; conditions: read-out: apparent Kd; compound concentrations: 100 nM and 1000 nM (sheet 'Samples'), CATDS: 0.17923780337449699; n = 1
# [32] = tested on: DYRK1A; conditions: read-out: apparent Kd; compound concentrations: 100 nM and 1000 nM (sheet 'Samples'), CATDS: 7.8911513629173299E-2; n = 1
# [33] = tested on: MAPK8; conditions: read-out: apparent Kd; compound concentrations: 100 nM and 1000 nM (sheet 'Samples'), CATDS: 6.0987882625533299E-2; n = 1
# [34] = tested on: MELK; conditions: read-out: apparent Kd; compound concentrations: 100 nM and 1000 nM (sheet 'Samples'), CATDS: 6.0030175657403803E-2; n = 1
# [35] = tested on: NQO2; conditions: read-out: apparent Kd; compound concentrations: 100 nM and 1000 nM (sheet 'Samples'), CATDS: 6.6170323393418801E-2; n = 1
# [36] = tested on: TGFBR2; conditions: read-out: apparent Kd; compound concentrations: 100 nM and 1000 nM (sheet 'Samples'), CATDS: 8.1907636331175093E-2; n = 1
# [37] = tested on: CDK9; conditions: read-out: apparent Kd; compound concentrations:100 nM and 1000 nM (sheet 'Samples'); n = 1
# [38] = tested on: NEK3; conditions: read-out: apparent Kd; compound concentrations:100 nM and 1000 nM (sheet 'Samples'); n = 1
# [39] = compound concentrations:100 nM and 1000 nM (sheet 'Samples')
compound,measurement,setting,value
COc1cccc(C2=C(Nc3cccc(C(=O)O)c3)C(=O)NC2=O)c1 [SB-390770],potency estimated from few doses,[1],2180 nM
same,potency estimated from few doses,[2],842 nM
same,potency estimated from few doses,[3],1360 nM
same,potency estimated from few doses,[4],830 nM
same,potency estimated from few doses,[5],859 nM
same,potency estimated from few doses,[6],2350 nM
same,potency estimated from few doses,[7],1120 nM
same,potency estimated from few doses,[8],2210 nM
same,potency estimated from few doses,[9],226 nM
same,potency estimated from few doses,[10]; [39],130 nM
same,potency estimated from few doses,[11],1580 nM
same,potency estimated from few doses,[12],1720 nM
same,potency estimated from few doses,[13],907 nM
same,potency estimated from few doses,[14],986 nM
O=c1cc(N2CCOCC2)nc2n(Cc3cccc(F)c3)ccn12 [GSK2297430A],potency estimated from few doses,[1],2000 nM
same,potency estimated from few doses,[15],1140 nM
same,potency estimated from few doses,[16],1780 nM
same,potency estimated from few doses,[17],1450 nM
same,potency estimated from few doses,[18],1610 nM
same,potency estimated from few doses,[19],2440 nM
same,potency estimated from few doses,[20],235 nM
same,potency estimated from few doses,[21],31.5 nM
same,potency estimated from few doses,"[10]; compound concentrations: 100 nM and 1000 nM (sheet 'Samples'), CATDS: 0.27438684743153402",68.1 nM
same,potency estimated from few doses,[22],1670 nM
same,potency estimated from few doses,[23],1130 nM
same,potency estimated from few doses,[24]; [39],1490 nM
same,potency estimated from few doses,[25],1830 nM
FC(F)(F)CNc1nccc(-c2cnn3ncccc23)n1 [GW683003X],potency estimated from few doses,[26],1220 nM
same,potency estimated from few doses,[27],572 nM
same,potency estimated from few doses,[28],596 nM
same,potency estimated from few doses,[29],1010 nM
same,potency estimated from few doses,[30],117 nM
same,potency estimated from few doses,[31],176 nM
same,potency estimated from few doses,[32],792 nM
same,potency estimated from few doses,[33],1650 nM
same,potency estimated from few doses,[34],1740 nM
same,potency estimated from few doses,[35],1270 nM
same,potency estimated from few doses,"[24]; compound concentrations: 100 nM and 1000 nM (sheet 'Samples'), CATDS: 9.8324164530309899E-2",491 nM
same,potency estimated from few doses,[36],726 nM
Nc1n[nH]c2cnc(-c3ccccc3)cc12 [SB-642124-AAA],potency estimated from few doses,[37],1400 nM
same,potency estimated from few doses,[38],1820 nM
